Assay in all cases: log2 fold change, soluble protein after heating vs DMSO (PISA); higher = thermal stabilisation; K562 lysate, 10 uM; active = over 0.2 and 3.5 SD of the protein, either way, in both replicates (recomputed)
Compound in assay [1]: NCC(=O)Nc1ccc(-n2nc(C(F)(F)F)cc2-c2ccc3c(ccc4ccccc43)c2)cc1
A digest of the protocol:
(§1)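 Pellets of K562 cells were dounce-homogenised in PBS pH 7.4 with 1 mM MgCl2, and the crude extract was held at 1 mg/mL protein for a 30 min treatment with 10 μM compound. Aliquots were heated for 3 min over 48°C-58°C and pooled before NP-40 was added to 0.5% at 4°C. The supernatant from 21,000xg for 90 min was quantified by TMTpro 16plex LC-MS/MS with channel sums equalised. Values are reported from duplicates as log-two fold change in thermal stability relative to solvent controls.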

Compound in a further assay: O=C(CCCCCCC(=O)Nc1ccccc1)NO [vorinostat]
In short, it runs like this: as §1

Compound in another assay: O=C(O)c1ccc2c(c1)nc(Nc1cccc(Cl)c1)c1ccncc12 [silmitasertib]
In short, it runs like this:
as §1

Compound in assay [2]: O=C1NC(=O)C(c2cnc3ccccn23)=C1c1cn2c3c(cc(F)cc13)CN(C(=O)N1CCCCC1)CC2
A digest of the protocol:
as §1

Compound in the next assay: c1cn2cc(-c3ccc4cn[nH]c4c3)nc(Nc3ccc(N4CCOCC4)cc3)c2n1 [entospletinib]
A digest of the protocol:
as §1

Of roughly 8,800 targets only a part is listed; those with a hit were picked by preference. About 0.5% of all pairs of compound and target were hits. Unmarked numbers belong to inactive results.

Chain of UniProt P14314 (P14314 whole entry, looked up): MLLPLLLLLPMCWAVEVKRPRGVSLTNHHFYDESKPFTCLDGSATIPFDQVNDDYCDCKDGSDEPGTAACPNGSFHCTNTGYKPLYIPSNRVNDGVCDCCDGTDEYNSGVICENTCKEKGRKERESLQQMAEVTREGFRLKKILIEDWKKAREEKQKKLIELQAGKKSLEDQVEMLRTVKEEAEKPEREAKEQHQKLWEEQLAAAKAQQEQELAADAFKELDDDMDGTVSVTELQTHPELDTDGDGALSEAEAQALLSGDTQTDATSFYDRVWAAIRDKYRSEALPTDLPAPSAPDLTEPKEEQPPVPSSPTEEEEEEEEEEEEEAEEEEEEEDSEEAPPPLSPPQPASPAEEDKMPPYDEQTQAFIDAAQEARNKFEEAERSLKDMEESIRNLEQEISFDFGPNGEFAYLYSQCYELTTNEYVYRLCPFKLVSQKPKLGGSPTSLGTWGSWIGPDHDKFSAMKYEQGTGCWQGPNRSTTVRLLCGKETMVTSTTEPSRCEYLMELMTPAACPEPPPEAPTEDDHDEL
Chain of UniProt O15031 (O15031 whole entry, looked up): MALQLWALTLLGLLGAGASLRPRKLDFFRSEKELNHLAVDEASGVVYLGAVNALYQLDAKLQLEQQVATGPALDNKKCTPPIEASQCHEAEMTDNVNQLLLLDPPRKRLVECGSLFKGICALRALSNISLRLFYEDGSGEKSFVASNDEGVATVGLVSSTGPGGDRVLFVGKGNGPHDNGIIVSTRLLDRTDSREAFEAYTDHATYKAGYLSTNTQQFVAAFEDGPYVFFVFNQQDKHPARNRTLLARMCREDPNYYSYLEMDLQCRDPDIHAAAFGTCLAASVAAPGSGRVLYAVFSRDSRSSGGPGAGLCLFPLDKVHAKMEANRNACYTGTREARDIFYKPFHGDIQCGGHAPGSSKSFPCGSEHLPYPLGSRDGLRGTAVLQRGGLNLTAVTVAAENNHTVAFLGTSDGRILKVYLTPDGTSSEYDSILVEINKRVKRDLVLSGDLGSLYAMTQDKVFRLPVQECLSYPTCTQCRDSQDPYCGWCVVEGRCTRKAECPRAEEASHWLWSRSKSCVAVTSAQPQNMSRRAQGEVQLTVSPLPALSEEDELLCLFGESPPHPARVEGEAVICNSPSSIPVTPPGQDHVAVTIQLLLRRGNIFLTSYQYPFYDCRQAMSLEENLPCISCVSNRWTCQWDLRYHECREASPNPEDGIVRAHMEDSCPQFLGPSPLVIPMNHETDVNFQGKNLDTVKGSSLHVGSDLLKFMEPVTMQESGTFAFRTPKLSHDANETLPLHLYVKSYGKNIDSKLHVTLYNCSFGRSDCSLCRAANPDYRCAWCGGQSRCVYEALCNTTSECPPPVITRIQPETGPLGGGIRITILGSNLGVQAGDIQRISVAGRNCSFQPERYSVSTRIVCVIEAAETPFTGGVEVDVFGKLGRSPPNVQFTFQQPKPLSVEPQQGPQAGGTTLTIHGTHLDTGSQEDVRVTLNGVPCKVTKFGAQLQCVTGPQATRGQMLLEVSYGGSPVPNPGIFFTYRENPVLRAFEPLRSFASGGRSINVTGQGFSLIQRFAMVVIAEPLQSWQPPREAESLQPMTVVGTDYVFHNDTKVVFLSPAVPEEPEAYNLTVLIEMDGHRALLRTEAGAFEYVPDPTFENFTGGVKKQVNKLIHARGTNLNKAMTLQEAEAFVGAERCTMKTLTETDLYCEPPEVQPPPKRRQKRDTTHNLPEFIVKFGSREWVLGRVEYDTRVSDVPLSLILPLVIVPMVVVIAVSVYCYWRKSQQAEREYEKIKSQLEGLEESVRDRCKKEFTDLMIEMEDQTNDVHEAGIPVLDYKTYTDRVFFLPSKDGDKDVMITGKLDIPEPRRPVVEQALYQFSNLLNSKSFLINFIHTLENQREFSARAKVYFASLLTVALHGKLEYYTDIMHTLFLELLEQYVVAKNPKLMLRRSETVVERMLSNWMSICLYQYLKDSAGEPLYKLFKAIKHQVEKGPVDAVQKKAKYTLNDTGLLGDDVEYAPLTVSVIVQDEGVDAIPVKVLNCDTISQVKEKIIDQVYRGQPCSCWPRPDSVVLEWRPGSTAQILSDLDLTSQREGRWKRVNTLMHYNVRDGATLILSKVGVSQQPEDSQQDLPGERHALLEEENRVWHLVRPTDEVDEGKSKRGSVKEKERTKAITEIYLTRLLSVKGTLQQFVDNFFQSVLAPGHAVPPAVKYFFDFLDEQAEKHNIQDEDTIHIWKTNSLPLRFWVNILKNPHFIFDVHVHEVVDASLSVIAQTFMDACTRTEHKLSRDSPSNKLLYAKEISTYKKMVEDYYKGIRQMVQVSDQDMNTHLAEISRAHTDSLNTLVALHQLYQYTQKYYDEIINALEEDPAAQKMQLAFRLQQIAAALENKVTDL
Chain of UniProt Q9UBV8 (Q9UBV8 whole entry, looked up): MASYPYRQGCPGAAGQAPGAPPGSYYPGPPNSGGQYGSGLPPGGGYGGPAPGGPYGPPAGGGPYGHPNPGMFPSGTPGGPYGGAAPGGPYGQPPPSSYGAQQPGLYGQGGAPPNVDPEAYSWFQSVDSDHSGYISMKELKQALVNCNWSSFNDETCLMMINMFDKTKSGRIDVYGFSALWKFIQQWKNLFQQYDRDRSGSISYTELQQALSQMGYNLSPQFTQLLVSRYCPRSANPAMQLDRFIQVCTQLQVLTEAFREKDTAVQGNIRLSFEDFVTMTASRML
Chain of UniProt Q9H7Z7 (Q9H7Z7 whole entry, looked up): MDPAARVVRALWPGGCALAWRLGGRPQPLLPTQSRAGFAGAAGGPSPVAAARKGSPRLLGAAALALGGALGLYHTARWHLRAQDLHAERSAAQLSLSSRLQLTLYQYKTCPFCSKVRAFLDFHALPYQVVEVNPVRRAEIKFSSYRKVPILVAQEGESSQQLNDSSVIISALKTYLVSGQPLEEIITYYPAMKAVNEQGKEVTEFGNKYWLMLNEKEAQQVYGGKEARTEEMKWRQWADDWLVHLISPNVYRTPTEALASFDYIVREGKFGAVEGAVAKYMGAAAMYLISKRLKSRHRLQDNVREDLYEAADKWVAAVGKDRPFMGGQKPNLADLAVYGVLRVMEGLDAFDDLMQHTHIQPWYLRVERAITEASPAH
Chain of UniProt Q96I23 (Q96I23 whole entry, looked up): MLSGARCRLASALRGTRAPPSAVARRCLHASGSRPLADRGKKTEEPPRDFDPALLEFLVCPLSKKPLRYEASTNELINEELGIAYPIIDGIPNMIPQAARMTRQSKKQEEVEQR
Chain of UniProt P27986 (P27986 whole entry, looked up): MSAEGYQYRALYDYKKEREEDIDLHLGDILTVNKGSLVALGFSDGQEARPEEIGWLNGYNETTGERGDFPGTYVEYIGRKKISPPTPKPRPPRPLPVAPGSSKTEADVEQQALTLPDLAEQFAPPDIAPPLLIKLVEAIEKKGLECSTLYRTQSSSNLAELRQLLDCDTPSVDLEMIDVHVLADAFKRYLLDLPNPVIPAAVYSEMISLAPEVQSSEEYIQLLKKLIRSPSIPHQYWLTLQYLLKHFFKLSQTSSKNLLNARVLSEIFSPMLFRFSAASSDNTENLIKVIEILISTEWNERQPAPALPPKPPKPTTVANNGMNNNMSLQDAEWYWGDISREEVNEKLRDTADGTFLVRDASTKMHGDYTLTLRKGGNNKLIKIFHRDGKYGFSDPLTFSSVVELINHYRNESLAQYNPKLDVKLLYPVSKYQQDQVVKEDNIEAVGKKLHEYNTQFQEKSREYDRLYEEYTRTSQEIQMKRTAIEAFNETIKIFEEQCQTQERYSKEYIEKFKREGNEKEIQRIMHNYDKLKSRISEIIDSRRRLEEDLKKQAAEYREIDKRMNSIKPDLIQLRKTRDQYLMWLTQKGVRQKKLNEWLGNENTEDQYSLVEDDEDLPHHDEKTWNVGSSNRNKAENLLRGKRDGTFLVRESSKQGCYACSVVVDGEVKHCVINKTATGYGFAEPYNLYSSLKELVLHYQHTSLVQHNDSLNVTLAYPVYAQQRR
Chain of UniProt P28340 (P28340 whole entry, looked up): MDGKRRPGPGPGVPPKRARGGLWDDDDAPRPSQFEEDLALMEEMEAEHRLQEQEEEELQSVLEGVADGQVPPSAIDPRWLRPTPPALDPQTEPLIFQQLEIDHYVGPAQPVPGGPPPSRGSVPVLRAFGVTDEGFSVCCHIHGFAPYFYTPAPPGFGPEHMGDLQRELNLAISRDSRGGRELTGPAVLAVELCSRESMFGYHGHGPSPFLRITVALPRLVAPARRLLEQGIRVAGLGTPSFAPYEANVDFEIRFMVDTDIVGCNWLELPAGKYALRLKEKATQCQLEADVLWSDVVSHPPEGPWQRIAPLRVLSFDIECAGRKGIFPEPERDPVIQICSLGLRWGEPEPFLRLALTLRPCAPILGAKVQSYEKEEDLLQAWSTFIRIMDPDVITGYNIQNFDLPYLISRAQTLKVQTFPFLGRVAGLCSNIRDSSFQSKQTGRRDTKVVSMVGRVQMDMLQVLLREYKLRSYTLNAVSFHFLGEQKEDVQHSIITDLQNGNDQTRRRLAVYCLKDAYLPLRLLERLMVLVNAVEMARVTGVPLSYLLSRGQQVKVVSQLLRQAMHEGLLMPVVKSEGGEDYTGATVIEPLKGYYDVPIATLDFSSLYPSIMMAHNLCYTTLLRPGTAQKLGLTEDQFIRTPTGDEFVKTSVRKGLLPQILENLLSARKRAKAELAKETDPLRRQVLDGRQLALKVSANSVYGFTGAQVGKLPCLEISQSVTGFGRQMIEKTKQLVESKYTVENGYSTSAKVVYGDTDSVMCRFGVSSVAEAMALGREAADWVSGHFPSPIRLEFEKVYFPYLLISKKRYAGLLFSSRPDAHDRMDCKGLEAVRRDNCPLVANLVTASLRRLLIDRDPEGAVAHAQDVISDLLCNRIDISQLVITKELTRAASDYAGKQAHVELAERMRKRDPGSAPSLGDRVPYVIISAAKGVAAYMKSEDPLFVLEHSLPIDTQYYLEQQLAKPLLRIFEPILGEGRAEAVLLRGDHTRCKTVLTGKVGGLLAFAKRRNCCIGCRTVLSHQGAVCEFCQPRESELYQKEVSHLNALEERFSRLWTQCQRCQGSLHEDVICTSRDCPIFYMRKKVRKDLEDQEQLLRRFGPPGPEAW

For POLB (UniProt P06746), the log2 fold change in assay [1] was 0.027; with vorinostat it was -0.302 (active); with silmitasertib, -0.106; in assay [2], -0.023; with entospletinib, 0.022.

As for PCIF1 (UniProt Q9H4Z3), the log2 fold change in assay [1] was -0.018; with vorinostat, -0.011; with silmitasertib, 0.112; in assay [2], 0.036; with entospletinib, 0.085.

For PPP2CA (UniProt P67775), the log2 fold change was -0.079 in assay [1]; 0.076 with vorinostat; -0.021 with silmitasertib; -0.004 in assay [2]; 0 with entospletinib.

Take PLXNB2 (UniProt O15031): the log2 fold change was 0.003 in assay [1]; 0.033 with vorinostat; 0.001 with silmitasertib; 0.019 in assay [2]; -0.03 in the assay with entospletinib.

Take PRC1 (UniProt O43663): the log2 fold change was 0.012 in assay [1]; -0.387 (active) with vorinostat; 0.046 with silmitasertib; -0.02 in assay [2]; 0.023 with entospletinib.

As to PTGES2 (UniProt Q9H7Z7), the log2 fold change was -0.175 in assay [1]; -0.197 with vorinostat; 0.304 with silmitasertib; 0.12 in assay [2]; 0.085 with entospletinib.

Consider PGPEP1 (UniProt Q9NXJ5), for which the log2 fold change in assay [1] is 0; in the assay with vorinostat, -0.526 (active); in the assay with silmitasertib it was 0.009; in assay [2], 0.012; in the assay with entospletinib, -0.049.

For PLIN2 (UniProt Q99541), the log2 fold change in assay [1] is 0.012; in the assay with vorinostat, 0.063; with silmitasertib, -0.008; in assay [2], 0.008; in the assay with entospletinib it was -0.032.

Regarding PI4K2B (UniProt Q8TCG2), the log2 fold change is -0.038 in assay [1]; -0.054 in the assay with vorinostat; 0.041 with silmitasertib; 0.011 in assay [2]; 0.014 with entospletinib.

As to PUS3 (UniProt Q9BZE2), the log2 fold change in assay [1] was 0.051; with vorinostat, -0.527 (active); with silmitasertib, 0.11; in assay [2], 0.017; in the assay with entospletinib it was -0.041.

For the target PYURF (UniProt Q96I23), the log2 fold change was -0.346 (active) in assay [1]; -0.007 in the assay with vorinostat; -0.001 with silmitasertib; -0.055 in assay [2]; -0.048 with entospletinib.

Regarding PMPCA (UniProt Q10713), the log2 fold change in assay [1] is 0.031; with vorinostat it was 0.033; in the assay with silmitasertib, -0.044; in assay [2], 0.003; with entospletinib, -0.019.

PEF1 (UniProt Q9UBV8): the log2 fold change is -0.186 in assay [1]; 0.467 (active) with vorinostat; -0.005 in the assay with silmitasertib; -0.008 in assay [2]; -0.009 in the assay with entospletinib.

In the case of PIK3R1 (UniProt P27986), the log2 fold change in assay [1] was -0.035; with vorinostat, -0.206; in the assay with silmitasertib, 0.213; in assay [2], 0.022; in the assay with entospletinib, 0.03.

Consider PLXND1 (UniProt Q9Y4D7), for which the log2 fold change is -0.132 with vorinostat, 0.174 with silmitasertib and 0.018 in assay [2].

For the target POLD1 (UniProt P28340), the log2 fold change in assay [1] was 0.016; with vorinostat it was -0.245 (active); in the assay with silmitasertib, 0.016; in assay [2], 0.005; in the assay with entospletinib it was -0.009.

In the case of PRKCSH isoform 2 (UniProt P14314), the log2 fold change was -0.046 in assay [1]; 0.126 with vorinostat; -0.057 with silmitasertib; -0.019 in assay [2]; 0.037 with entospletinib.

With PIK3C3 (UniProt Q8NEB9), the log2 fold change is -0.04 in assay [1]; -0.066 in the assay with vorinostat; 0.037 with silmitasertib; 0.019 in assay [2]; -0.014 in the assay with entospletinib.

With PECR (UniProt Q9BY49), in the assay with entospletinib, the log2 fold change is 0.115.

These data come from the supplement of paper PMC10849652.
